Source: PubChem BioAssay (Tox21)
Records with an inconclusive call do not appear. Unmarked numbers belong to inactive results. The source made the active and inactive calls. Calls come from the whole dose curve; as a rule, active = well fitted cell-killing curve with a large enough effect in the repeat runs; inconclusive = weak or mixed curves, or effect the other way; inactive = flat fitted curve, though single readings scatter.

Assay: qHTS assay to identify small molecule agonists of the TGF-beta/Smad signaling pathway - cell viability counter screen (AID 1346829); note: nearly all actives have a fitted effect of over 45% in size; for activity change, negative = cytotoxicity: top concentration of the series differs between compounds
Settings: SBE-bla HEK293T viability, CellTiter-Glo luminescence, 5 h; series mostly up to 76.8 µM; activity change, negative = cytotoxicity: at the top concentration
Excerpt: National Center for Advancing Translational Sciences [NCATS]
NIH Chemical Genomics Center [NCGC]
U.S. Environmental Protection Agency [EPA]
National Institutes of Environmental Health Sciences [NIEHS]
National Toxicology Program [NTP]
U.S. Food and Drug Administration [FDA]
Transforming growth factor beta (TGF-beta) superfamily consists of a large number of structurally related dimeric proteins that act as hormones or local mediators in regulating a wide range of biological functions. This superfamily includes TGF-betas themselves, the bone morphogenetic proteins (BMPs) and the activins. These ligands induce oligomerization of serine/threonine receptor kinases and phosphorylate the cytoplasmic signaling molecules of Smad protein family. CellSensor SBE-bla HEK 293T cell line (Life Technologies, Carlsbad, CA), responsive to TGF-beta was used to screen Tox21 10K compound library for identification of agonists/antagonists of the Smad signaling pathway. This cell line contains a beta-lactamase reporter gene under control of the Smad binding element (SBE) stably integrated into HEK 293T cells. Also cytotoxicity of the compounds was tested in parallel by measuring the cell viability using CellTiter-Glo assay system in the same wells.
Tox21 Assay Protocol Summary:
SBE-bla HEK 293T cells were dispensed at 4,000/well in 6 uL of assay medium into black wall/clear-bottom 1536-well plates using a Multidrop Combi (ThermoFisher Scientific, Waltham, MA) dispenser. After the assay plates were incubated at 37 C and 5% CO2 for an overnight, 23 nL of compounds dissolved in DMSO, positive controls or DMSO only was transferred to the assay plate by a Pintool station (Kalypsys, San Diego, CA). The assay plates were incubated at 37 C and 5% CO2 for 5 hr. One uL of LiveBLAzer B/G FRET substrate (Life Technologies) was added using a Flying Reagent Dispenser (FRD, Aurora Discovery, San Diego, CA) and the plates were incubated at room temperature for 2 hr. Fluorescence intensity (405 nm excitation, 460 nm and 530 nm emissions) was measured using an Envision plate reader (PerkinElmer, Shelton, CT). For cytotoxicity read, 4 uL of CellTiter-Glo reagent (Promega Corporation, Madison, WI) was added to each well of the assay plates using FRD. After 30min incubation at room temperature, the luminescence intensity was measured using ViewLux plate reader (PerkinElmer).
% is set by controls: 0 for no effect and ±100 for the full control effect; potency is the fitted concentration of half-maximal effect.

| SMILES | activity change, negative = cytotoxicity | Potency |
| --- | --- | --- |
| COP(=S)(NC(C)C)Oc1ccc(C)cc1[N+](=O)[O-] (stereo not given) | -0.841% |  |
| Clc1ccc(C(Cl)(Cl)Cl)cc1Cl | 0.989% |  |
| Cc1cccc(Cc2cnc[nH]2)c1C | 1.86% [at 35.3 µM] |  |
| ClCBr | -8.9% |  |
| CCCCn1cc[n+](C)c1.[Cl][Fe-]([Cl])([Cl])[Cl] | 5.56% |  |
| CC(=O)[O][Pb]([c]1ccccc1)([c]1ccccc1)[c]1ccccc1 |  | 4.36 µM (active) |
| O=C(O)CCCCCCNC1c2ccccc2CCc2ccccc21 | -6.47% [at 35.3 µM] |  |
| CCOP(=O)(OCC)Oc1nc(Cl)c(Cl)cc1Cl | -11.3% |  |
| CCN(CC)CCc1c[nH]c2ccccc12 | 10.6% |  |
| CC(=O)[O-].CC(=O)[O-].O.O.[Zn+2] | 1.1% |  |
| c1ccc2nc(N3CCNCC3)ccc2c1 | 3.02% [at 35.3 µM] |  |
| COc1c2c(cc3c1OCO3)CCN(C)C2 | 3.73% [at 35.3 µM] |  |
| O=[N+]([O-])c1ccc(Cl)c(Cl)c1Cl | -19.1% |  |
| CC(C)N(C(=O)CCl)c1ccccc1 |  | inactive |
| CC1=C2C[C@H]3[C@@H](CC=C4C[C@@H](O)CC[C@@]43C)[C@@H]2CC[C@]12O[C@@H]1C[C@H](C)CN[C@H]1[C@H]2C | 11% [at 35.3 µM] |  |
| O=c1c2ccccc2c(=O)c2c1cc(Cl)c1[nH]c3c([nH]c12)c(Cl)cc1c(=O)c2ccccc2c(=O)c13 | 10.1% |  |
| Cc1cnc2c(C(=O)O)c(Cl)ccc2c1 | -17.8% |  |
| N#Cc1sc2c(=O)c3ccccc3c(=O)c=2sc1C#N |  | 38.9 µM (active) |
| CNN | -5.69% |  |
| [Cl-].[Cl-].[Sn+2] | 11.6% |  |

| SMILES | activity change, negative = cytotoxicity | Potency |
| --- | --- | --- |
| [F][Sn]([c]1ccccc1)([c]1ccccc1)[c]1ccccc1 |  | 1.23 µM (active) |
| Nc1cc(Cl)ccc1Cl | 6.68% |  |
| O=C(Cl)c1ccccc1F | -0.539% |  |
| CN1C2CCC(C)(C)C1CC(OC(=O)C(O)(c1cccs1)c1cccs1)C2 (stereo not given) | -1.59% [at 35.3 µM] |  |
| COP(=S)(OC)Oc1nc(Cl)c(Cl)cc1Cl | 0.685% |  |
| NC1CCC(CC2CCC(N)CC2)CC1 (stereo not given) | 1.78% |  |
| C#CC1(O)CCCCC1 | -2.66% |  |
| CC1CCCC1 | 5.66% |  |
| [Cl-].[Cl-].[Cl-].[Yb+3] | -15.1% |  |
| CCCCCCC[CH2][Sn]([Cl])([Cl])[CH2]CCCCCCC | 1.09% |  |
| CCn1cc[n+](C)c1 (tested in a mixture with another compound) | -1.82% |  |
| CC(C)=CC1C(C(=O)OC(C#N)c2cccc(Oc3ccccc3)c2)C1(C)C (stereo not given) | -14.2% |  |
| CN1[C@@H]2CC[C@H]1CC(O)C2 (stereo not given in full) | 17.8% |  |
| CO/N=C(/C1=NOCCO1)c1ccccc1Oc1ncnc(Oc2ccccc2Cl)c1F | -13% |  |
| Nc1ccccc1-c1ccccc1 | -1.22% |  |
| Cc1ccc([N+](=O)[O-])[c]2c1[O][Hg]2 |  | 23.9 µM (active) |
| O=c1[nH]c2cc(Cl)ccc2n1C1CCNCC1 | 1.46% [at 35.3 µM] |  |
| C[C@]12C/C(=C/O)C(=O)C[C@@H]1CC[C@@H]1[C@@H]2CC[C@@]2(C)[C@H]1CC[C@]2(C)O |  | inactive |
| Clc1c(Cl)c(Cl)c(Cl)c(Cl)c1Cl | 6.4% [at 6.97 µM] |  |
| [Cl][Hg][c]1ccccc1 |  | 17.4 µM (active) |
